Several values for one entry are separate records, joined by “and”; a condition that tells them apart may be missing. Equal values may be shown once. Results filed as inconclusive are left out. Some structures have more than one record in an assay (separate samples or runs), and their calls can disagree. Activity calls are given as the source filed them.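 The calls were made as follows, unless noted: active = mean z-score across replicates of 1.96 or higher in either the MELAS or the Rieske mutant cell line; inactive = the rest.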
Legend:
[1] = viability loss in pontine glioma line – cell-based, SU-DIPG-XXV, MIPE5.0, CellTiter-Glo, qHTS, dose response (AID 1347065; cut-off not given, nearly all actives have AC50 up to about 26 µM;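 also: cells exposed to compound for 48 hours before ATP readout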); details: CellTiter-Glo ATP luminescence
[2] = SU-DIPG-VI glioma cell viability, MIPE4.0 library, CellTiter-Glo luminescence, qHTS (AID 1347066; cut-off not given, nearly all actives have AC50 up to about 30 µM;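 also: cells exposed to compound for 48 hours before readout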); details: CellTiter-Glo ATP luminescence
[3] = JHH-DIPG-1 glioma cell viability, MIPE5.0 library, CellTiter-Glo luminescence, qHTS (AID 1347067; cut-off not given, nearly all actives have AC50 up to about 26 µM;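 also: cells exposed to compound for 48 hours before readout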); details: JHH-DIPG-1 glioma viability, CellTiter-Glo ATP luminescence
[4] = SU-DIPG-XXV glioma cell viability, MIPE5.0 library, qHTS (AID 1347068; cut-off not given, nearly all actives have IC50 up to about 30 µM)
[5] = phospholipid biosynthesis inhibitors in animal cells, primary screen, cell-based, LOPAC library, screen 4 (AID 1347384; call rule not given here); details: phospholipid biosynthesis inhibition screen, at 10 µM
[6] = survival rescue of mitochondrial mutant cells in low glucose, primary screen, MELAS cybrids, Rieske KO mouse fibroblasts, CellTiter-Glo (AID 1508586);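 also: z relative to plate mean and SD of compound and empty wells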
[7] = molecular target: NAD(+) hydrolase SARM1 (Homo sapiens) (UniProt Q6SZW1); experiment: SARM1 TIR NADase inhibitors, cell lysate, NAD-Glo luminescence (AID 1508614;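 active = compound whose remaining NAD level is above about 45 nM, limit read from the data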;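 also: higher remaining NAD means stronger inhibition of SARM1 NADase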); details: SAM-TIR HEK293T lysate NADase, at 1 µM, stronger effect = higher value
Sequence of NAD(+) hydrolase SARM1 (Homo sapiens) (Q6SZW1 whole entry, looked up, the tested form may be a part): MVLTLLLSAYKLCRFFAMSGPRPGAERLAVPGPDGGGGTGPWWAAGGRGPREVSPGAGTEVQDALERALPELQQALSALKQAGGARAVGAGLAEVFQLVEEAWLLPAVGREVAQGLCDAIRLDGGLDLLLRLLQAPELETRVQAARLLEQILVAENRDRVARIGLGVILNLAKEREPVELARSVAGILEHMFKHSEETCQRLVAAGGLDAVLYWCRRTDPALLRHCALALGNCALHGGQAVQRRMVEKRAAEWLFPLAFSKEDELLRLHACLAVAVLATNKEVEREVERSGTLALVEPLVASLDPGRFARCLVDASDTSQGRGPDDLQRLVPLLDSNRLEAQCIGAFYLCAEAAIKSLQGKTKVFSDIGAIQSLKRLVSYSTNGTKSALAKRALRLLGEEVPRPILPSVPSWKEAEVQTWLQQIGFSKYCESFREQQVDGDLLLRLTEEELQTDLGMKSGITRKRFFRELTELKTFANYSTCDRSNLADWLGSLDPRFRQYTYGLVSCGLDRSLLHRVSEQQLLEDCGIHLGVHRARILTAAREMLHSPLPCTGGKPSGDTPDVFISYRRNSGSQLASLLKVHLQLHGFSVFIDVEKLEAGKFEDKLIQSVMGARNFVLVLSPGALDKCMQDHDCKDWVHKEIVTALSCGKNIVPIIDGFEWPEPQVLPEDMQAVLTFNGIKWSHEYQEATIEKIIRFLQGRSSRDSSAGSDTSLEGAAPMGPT

[8] = molecular target: Mitogen-activated protein kinase 7 (Homo sapiens) (UniProt Q13164); experiment: ERK5 transactivation activators in reporter cells, primary screen, cell-based, HTS (AID 1508626;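 active = luciferase signal above three times the same-plate solvent-only control wells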;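 also: luciferase driven by Gal4-ERK5 fusion binding five Gal4 sites before minimal TATA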); details: HeLa Gal4-ERK5 transactivation, 18 h, at 5 µM, stronger effect = higher value
Sequence of Mitogen-activated protein kinase 7 (Homo sapiens) (Q13164 whole entry, looked up, the tested form may be a part): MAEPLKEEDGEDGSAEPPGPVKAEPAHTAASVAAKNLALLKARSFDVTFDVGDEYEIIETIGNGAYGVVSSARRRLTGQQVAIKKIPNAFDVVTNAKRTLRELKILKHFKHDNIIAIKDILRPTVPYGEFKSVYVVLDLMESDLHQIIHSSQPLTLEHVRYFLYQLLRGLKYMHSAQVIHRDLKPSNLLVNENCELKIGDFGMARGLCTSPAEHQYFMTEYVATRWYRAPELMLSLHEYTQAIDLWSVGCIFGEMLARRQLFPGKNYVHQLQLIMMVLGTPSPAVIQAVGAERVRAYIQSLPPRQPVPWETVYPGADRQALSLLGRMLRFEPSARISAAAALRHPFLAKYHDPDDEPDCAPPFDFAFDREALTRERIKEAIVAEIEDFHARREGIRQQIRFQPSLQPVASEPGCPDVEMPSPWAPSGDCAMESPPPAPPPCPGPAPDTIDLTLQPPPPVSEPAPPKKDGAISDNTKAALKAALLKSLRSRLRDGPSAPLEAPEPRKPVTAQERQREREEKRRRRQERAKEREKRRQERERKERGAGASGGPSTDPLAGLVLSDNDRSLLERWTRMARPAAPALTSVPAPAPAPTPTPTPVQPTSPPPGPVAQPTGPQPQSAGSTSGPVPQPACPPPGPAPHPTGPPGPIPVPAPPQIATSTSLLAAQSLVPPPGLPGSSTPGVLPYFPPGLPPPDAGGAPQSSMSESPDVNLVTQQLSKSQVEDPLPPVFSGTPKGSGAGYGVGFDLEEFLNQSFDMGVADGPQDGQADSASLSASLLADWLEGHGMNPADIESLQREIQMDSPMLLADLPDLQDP

[9] = viability rescue of complex I mutant cybrids, primary screen, cell-based, galactose medium, ATP luminescence (AID 1645843;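 active = z-score of at least 1.8 in each of two replicates, scored against plate mean and spread of sample wells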;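 also: positive z means more ATP and so rescue of galactose-driven cybrid death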); details: complex I mutant cybrid cells, 72 h, stronger effect = higher value
[10] = LFS_MB_P medulloblastoma growth inhibition, cell-based, chromothripsis tumors, cisplatin or BGB combos (AID 1671449; in the data active = inhibition above about 80%;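 also: cells exposed for 96 hours; 0% = vehicle DMSO and 100% = killing by high DMSO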); details: LFS_MB_P medulloblastoma cells
[11] = HDN33 neuroblastoma growth inhibition, cell-based, chromothripsis tumors, cisplatin or BGB combos (AID 1671450; in the data active = inhibition above about 80%;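 also: cells exposed to compound for four days; 0% = vehicle DMSO and 100% = cell killing by high DMSO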); details: HDN33 neuroblastoma cells, stronger effect = higher value
[12] = ICB984 medulloblastoma cell growth inhibition, synergistic combos for chromothripsis tumors, cisplatin or BGB combos (AID 1671451; call rule not given here;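 also: cells exposed for 96 hours before readout; 0% = vehicle DMSO and 100% = killing by high DMSO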); details: ICB984 medulloblastoma cells, drug combinations, stronger effect = higher value
[13] = LFS_MB_1R medulloblastoma cell growth inhibition, synergistic combos for chromothripsis tumors, cisplatin or BGB combos (AID 1671452; in the data active = inhibition above about 80%;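 also: cells exposed for 96 hours before readout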); details: LFS_MB_1R medulloblastoma cells, stronger effect = higher value
[14] = HTB85 osteosarcoma cell growth inhibition, synergistic combos for chromothripsis tumors, BGB or cisplatin IC20 combos (AID 1671453; in the data active = inhibition above about 80%;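 also: cells exposed for 96 hours before readout; 0% = vehicle DMSO and 100% = high DMSO killing control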); details: HTB85 osteosarcoma cells, drug combinations, stronger effect = higher value
[15] = CRL2098 osteosarcoma cell growth inhibition, synergistic combos for chromothripsis tumors, BGB or cisplatin IC20 combos (AID 1671454; in the data active = inhibition above about 80%;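 also: cells exposed for 96 h before readout; 0% = vehicle DMSO and 100% = killing by high DMSO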); details: CRL2098 osteosarcoma cells, drug combinations, stronger effect = higher value
[16] = HD-MB03 medulloblastoma cell growth inhibition, synergistic combos for chromothripsis tumors, BGB or cisplatin IC20 combos (AID 1671455; in the data active = inhibition above about 83%;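 also: 0% = vehicle DMSO and 100% = high DMSO as cytotoxic control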); details: HD-MB03 medulloblastoma cells, stronger effect = higher value
[17] = MELAS cybrid survival, CellTiter-Glo 48 h, stronger effect = higher value
[18] = Rieske KO mouse fibroblast survival, CellTiter-Glo 72 h
[19] = measured here: combination with BGB IC40, at 0.05 µM

Nc1nnc(-c2cccc(Cl)c2Cl)c(N)n1
outcome [1]: inactive | outcome [2]: inactive | outcome [3]: inactive | outcome [4]: inactive | outcome [5]: inactive | z-score [6, 17]: 1.04 (inactive) and -0.0755 (inactive) and -0.75 (inactive) | z-score [6, 18]: -2.18 and 0.0455 and -0.484 | remaining NAD [7]: 10 nM (inactive) | luciferase signal [8]: 44 AU (inactive) | z-score [9]: 0.675 (inactive) and 0.31 (inactive) and 0.775 (inactive)

CN1CCC(=C2c3ccccc3CCc3sccc32)CC1
outcome [1]: inactive | outcome [2]: inactive | outcome [3]: inactive | outcome [4]: inactive | z-score [6, 17]: -0.441 (inactive) and -0.79 (inactive) | z-score [6, 18]: -0.11 and 0.709 | remaining NAD [7]: 10 nM (inactive) | luciferase signal [8]: 76 AU (inactive) | z-score [9]: -0.795 (inactive)

Nc1[nH]c(=O)ncc1F
outcome [1]: inactive | outcome [2]: inactive | outcome [3]: inactive | outcome [4]: inactive | z-score [6, 17]: -0.163 (inactive) and 0.671 (inactive) | z-score [6, 18]: 0.841 and -0.221 | remaining NAD [7]: 10 nM (inactive) | z-score [9]: 0.61 (inactive) | inhibition ([10]; at 0.5 µM, stronger effect = higher value): 35.6% (inactive) | inhibition ([10]; measured here: combination with BGB IC20, at 0.005 µM): -27.5% | inhibition ([10]; measured here: combination with BGB IC40, at 0.005 µM): -28.3% | inhibition [10, 19]: -22% | inhibition ([10]; measured here: combination with cisplatin, at 0.5 µM, stronger effect = higher value): 56.8% | inhibition ([10]; measured here: combination with cisplatin, at 5 µM, stronger effect = higher value): -29.9% | inhibition ([11]; BGB combo, at 5 µM): -19.9% | inhibition ([11]; at 0.5 µM): -18.6% (inactive) | inhibition ([11]; cisplatin combo, at 5 µM): -41.9% | inhibition ([11]; measured here: with BGB IC20 combination, at 0.5 µM): -4.48% | inhibition ([11]; measured here: with cisplatin IC20 combination, at 0.5 µM): -14.6% | inhibition ([11]; single agent, at 5 µM): 9.06% | inhibition ([12]; BGB IC20 combo, at 0.005 µM): -28.5% | inhibition ([12]; BGB IC40 combo, at 0.005 µM): -43.6% | inhibition ([12]; BGB IC40 combo, at 0.05 µM): -8.87% | inhibition ([12]; at 0.5 µM): -40.6% (inactive) | inhibition ([12]; cisplatin combo, at 0.05 µM): -8.87% | inhibition ([12]; cisplatin combo, at 0.5 µM): -57.1% | inhibition ([12]; cisplatin combo, at 5 µM): -45.6% | inhibition ([12]; measured here: 5 uM single agent, at 5 µM): -3.48% | inhibition ([13]; at 0.5 µM): -37.2% (inactive) | inhibition [13, 19]: -0.509% | inhibition ([13]; measured here: combination with cisplatin, at 0.5 µM): -34.6% | inhibition ([13]; measured here: combination with cisplatin, at 5 µM): -0.132% | inhibition ([14]; at 0.5 µM): -19.7% (inactive) | inhibition ([14]; measured here: with BGB IC20, at 0.5 µM): -43% | inhibition ([14]; measured here: with BGB IC20, at 5 µM): -34% | inhibition ([14]; measured here: with cisplatin IC20, at 0.5 µM): -6.71% | inhibition ([14]; measured here: with cisplatin IC20, at 5 µM): -6.3% | inhibition ([14]; single agent, at 5 µM): -19.7% | inhibition ([15]; at 0.5 µM): -73.3% (inactive) | inhibition ([15]; measured here: combination with BGB at IC20, at 0.5 µM): -56.9% | inhibition ([15]; measured here: combination with cisplatin at IC20, at 0.5 µM): -90.3% | inhibition ([16]; at 0.5 µM): 5.78% (inactive) | inhibition ([16]; measured here: combo with BGB at IC20, at 0.5 µM): 2.74% | inhibition ([16]; measured here: combo with cisplatin at IC20, at 0.5 µM): 10.4%

CCC1=C(C)CN(C(=O)NCCc2ccc(S(=O)(=O)NC(=O)NC3CCC(C)CC3)cc2)C1=O (stereo unspecified)
outcome [1]: inactive | outcome [2]: inactive | outcome [3]: inactive | outcome [4]: inactive | z-score [6, 17]: -0.439 (inactive) and 0.644 (inactive) and 0.245 | z-score [6, 18]: 0.486 and 0.124 and 2.28 | remaining NAD [7]: 10 nM (inactive) | z-score [9]: 2.29 (active) and 6.57 (active) and 1.99 (inactive)

— PubChem BioAssay
